This passage reports Percent Effect results from ChEMBL document CHEMBL3988442, “University of Dundee, Small-Polar-MMV Screening Library” (2021).

The target of this assay is AMP-activated protein kinase, AMPK (Homo sapiens) (UniProt P54646+O43741+P54619+Q9UGJ0+Q9Y478+Q13131+Q9UGI9). The assay can be described thus: AMP-dependent Kinase enzyme assay. An in vitro enzyme assay that detects ADP turnover that is directly proportional to AMPK activity. This uses naive AMPK that is activated during the assay with MK-8722. The assay is classed as functional. Also on record: scale not given: direction of the effect not stated beside the values. The conditions noted are these: 30 µM.
`CN(C(=O)c1ccccc1N(C)S(C)(=O)=O)c1ccc(C(C)(C)C)cc1`: the Percent Effect turned out to be 6.59%.

As for `CC(C)C(NC(=O)NCc1cccnc1N(C)C)c1cccs1` (stereo not given), the Percent Effect came out at 0.836%. On to `Cn1ccc(N2CCCC(NC(=O)c3ccc(Cl)o3)C2=O)n1` (stereo not given), for which the Percent Effect was 3.82%.

As for `CCOc1ccccc1C(C(=O)O)N(C)Cc1nc(C)c[nH]1` (stereo not given), the Percent Effect is 7.59%. As for `N#Cc1ccc(SCCC(=O)O)cc1`, the figure is 6.5%; as for `CN(Cc1ccsc1)C(=O)c1nc(N2CCCCC2)ncc1Cl`, 0.035%; as for `Cc1nc2c(c(NCC(=O)NC(C)C)n1)Cc1ccccc1OC2`, 5.96%. As for `CC(C)(C)CC(NC(=O)N1CCS(=O)(=O)CC1)C(F)(F)F` (stereo not given), the figure is -0.804%; as for `COc1ncnc(N)c1CNCCc1ccc(-n2cccn2)cc1`, 6.72%; as for `Cc1ccc(CCc2nc(C3CCOC3)no2)o1` (stereo not given), 10.1%. For `CN(CCOc1ccccc1)C(=O)Nc1cccn(C)c1=O`, the Percent Effect was -59.2%. As for `Cc1c(C(=O)NCCC(=O)N2CCCC2)cccc1-c1ccccn1`, the figure is 13.9%.

`CN(CCc1ccccn1)CCc1nccs1`: the Percent Effect came to 0.423%. As for `O=C(CNc1ccc(OC2CCOC2)cc1)NCc1ccc(F)cc1` (stereo not given), the figure is 18.1%; as for `CCN(C)S(=O)(=O)N1CCC(C(O)c2ccc(F)cc2)CC1` (stereo not given), -1.14%; as for `CC(C)c1nc(C2CCCN2CCc2ccccn2)no1` (stereo not given), 20.7%.

With `CCc1ccc(CCn2cnc(C#N)n2)cc1`, the Percent Effect is -0.907%. The same measure for `Cc1nnc(-c2cccc(C#N)c2)n1C1CCN(C(C)C)C1=O` (stereo not given): 7.44%. For the compound `CCOC(=O)c1ccc(S(=O)(=O)NCC(CC)N2CCCC2)cc1` (stereo not given), the Percent Effect is -6.04%. `CC(O)Cc1cn(CC2CCN(C3CCSCC3)CC2)nn1` (stereo not given): the Percent Effect was -7.5%.
